Structures are written as SMILES. Values without a mark were called inactive. Inconclusive results are not listed. Calls of active or inactive are those of the source. Unless noted, calls come from the whole dose curve; as a rule, active = well fitted curve in the direction sought with a large enough effect in the repeat runs; inconclusive = weak or mixed curves; inactive = no such curve, though single readings can be large; an effect the other way counts as inactive or inconclusive.

A short description of experiment [1]: qHTS RealTime-Glo MT Cell Viability Assay in HEK293 cells - 8 hour (AID 1224887). Note: top concentration of the series differs between compounds; nearly all actives have a fitted effect of over 50% in size. In outline:
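Tox21 screen in HEK293 using RealTime-Glo MT chemistry, with cells and reagent co-dispensed. Luminescence proportional to viable cell number was captured at intervals during 40 h compound exposure at 37 C.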

Experiment [2] is described as follows: A CellTox Green Cytotoxicity Assay to monitor cytotoxicity in HEK293 cells - 16 hour (AID 1224888). Note: nearly all actives have a fitted effect of over 35% in size. In outline:
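Seeding of HEK293 cells together with cytotoxicity dye preceded a 5 h incubation at 37 C/5% CO2. Test compounds in DMSO were then added and fluorescence monitored across 40 h.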

Experiment [3] is described as follows: qHTS RealTime-Glo MT Cell Viability Assay in HepG2 cells - 0 hour (AID 1224889). Note: nearly all actives have a fitted effect of over 50% in size. In outline: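 Real-time, nonlytic viability: 600 HepG2 cells/well mixed with NanoLuc enzyme plus prosubstrate; 5 h settle, compound (DMSO) added by pintool; luminescence monitored over 40 h at 37 C.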
Experiment [4] can be described thus: A CellTox Green Cytotoxicity Assay to monitor cytotoxicity in HepG2 cells - 8 hour (AID 1224890). Note: nearly all actives have a fitted effect of over 45% in size. In outline: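 Nonlytic assay: viable cells exclude the dye, so fluorescence scales with cell death. HepG2 at 600 cells/well, compounds added after 5 h, signal read across 40 h.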
The nature of experiment [5]: qHTS assay to identify small molecule antagonists of the estrogen receptor alpha (ER-alpha) signaling pathway using the BG1 cell line in the presence of 0.1 nM 17-beta-estradiol - cell viability counter screen (AID 1259241). Note: nearly all actives have a fitted effect of over 40% in size. In outline:
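Following 5 days in phenol red-free medium with charcoal-stripped serum, VM7Luc4E2 cells received test compounds alongside 0.1 nM 17beta-estradiol (final) at 37C for 22 hr. Live cells were then quantified via protease-substrate fluorescence.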

Experiment [6] can be described thus: qHTS assay to identify small molecule antagonists of the androgen receptor (AR) signaling pathway using the MDA cell line in the presence of 0.5 nM R1881 - cell viability counter screen (AID 1259242). Note: nearly all actives have a fitted effect of over 45% in size. The procedure, abridged:
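R1881 at 0.5 nM final stimulated MDA-kb2 cells during 16 hr compound treatment at 37C. Cytotoxicity read: CellTiter-Fluor fluorescence after 30 min.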

For experiment [7], the target named is Estrogen receptor (Homo sapiens) (UniProt P03372). Put plainly: qHTS assay to identify small molecule antagonists of the estrogen receptor alpha (ER-alpha) signaling pathway using the BG1 cell line in the presence of 0.1 nM 17-beta-estradiol (AID 1259244). Note: nearly all actives have a fitted effect of over 50% in size. The procedure, abridged: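 VM7Luc4E2; 4xERE-luciferase; 0.1 nM E2 final; 22 h co-incubation, 37C; ONE-Glo luminescence after 30 min at room temperature.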
Sequence of Estrogen receptor (Homo sapiens) (P03372 whole entry, looked up): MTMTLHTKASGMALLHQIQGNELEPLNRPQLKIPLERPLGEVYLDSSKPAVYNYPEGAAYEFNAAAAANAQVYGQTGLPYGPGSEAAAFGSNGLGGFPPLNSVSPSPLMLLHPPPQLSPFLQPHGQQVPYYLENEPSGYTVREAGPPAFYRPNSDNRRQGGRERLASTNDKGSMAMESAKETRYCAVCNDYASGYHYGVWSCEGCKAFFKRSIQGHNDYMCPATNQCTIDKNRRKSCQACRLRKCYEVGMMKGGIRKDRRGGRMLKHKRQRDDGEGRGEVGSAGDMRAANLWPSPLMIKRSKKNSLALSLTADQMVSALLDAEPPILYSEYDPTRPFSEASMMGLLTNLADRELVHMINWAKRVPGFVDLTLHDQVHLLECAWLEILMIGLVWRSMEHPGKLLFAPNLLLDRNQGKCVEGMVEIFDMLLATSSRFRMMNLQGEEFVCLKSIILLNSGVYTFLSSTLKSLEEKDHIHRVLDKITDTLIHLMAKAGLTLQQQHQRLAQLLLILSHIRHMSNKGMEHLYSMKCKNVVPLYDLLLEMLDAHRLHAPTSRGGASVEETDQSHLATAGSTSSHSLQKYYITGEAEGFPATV

The nature of experiment [8]: qHTS assay to identify small molecule HDAC inhibitors - cell viability counter screen (AID 1259365). Note: series mostly up to about 92 µM; nearly all actives have a fitted effect of over 50% in size. In outline:
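HCT-116 wild-type, overnight attachment; 2hr drug exposure, 37C; CellTiter-Glo luminescent ATP readout after 30min RT.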

Experiment [9] is described as follows: qHTS assay to identify small molecule agonists of the sonic hedgehog signaling (Shh) pathway - cell viability counter screen (AID 1259366). Note: nearly all actives have a fitted effect of over 50% in size. In outline: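 Compounds in DMSO were pin-transferred onto 3T3 Gli1-Luc cells that had settled 4hr; plates then stood 24hr at 37C and 5% CO2. One hour before the end, CellTiter-Fluor was added and fluorescence recorded.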

Experiment [10] in a line: qHTS assay to identify small molecule agonists of the sonic hedgehog signaling (Shh) pathway (AID 1259368; calls by dose curve;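 note: NIH/3T3-derived 3T3Gli1-Luc cells carrying a stable Gli1-driven firefly luciferase reporter; series mostly up to about 92 µM; nearly all actives have a fitted effect of over 15% in size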). In outline:
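Mouse fibroblast (NIH/3T3) reporter cells with stably integrated Gli1-Luc were treated 24 hr with compound; firefly luciferase luminescence served as the read-out.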

Experiment [11] can be described thus: qHTS assay to identify small molecule antagonists of the sonic hedgehog signaling (Shh) pathway (AID 1259369; calls by dose curve; note: nearly all actives have a fitted effect of over 45% in size). In outline: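 Conditioned medium drives Shh signalling in 3T3Gli1-Luc cells; compounds in DMSO co-applied, 24hr at 37 C, then luciferase luminescence.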
Experiment [12] is described as follows: qHTS assay to identify small molecule agonists of the androgen receptor (AR) signaling pathway in the presence of an antagonist - cell viability counter screen (AID 1259379).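 Note: MDA-kb2 human breast cancer cells carrying an MMTV luciferase reporter; series mostly up to about 92 µM; nearly all actives have a fitted effect of over 25% in size.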 The procedure, abridged:
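A CellTiter-Fluor read-out measured viability of MDA-kb2 reporter cells (MMTV promoter with AR and GR response elements). Treatment: nilutamide 3.0uM final with compounds at 15 concentrations, 16 hr, 37C, 0% CO2.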

The nature of experiment [13]: qHTS RealTime-Glo MT Cell Viability Assay in HEK293 cells - 24 hour (AID 1224886). Note: nearly all actives have a fitted effect of over 50% in size. Note: potency is the fitted concentration of half-maximal effect. The procedure, abridged:
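Cells + reagent dispensed (600 cells/well, HEK293) → 5 h at 37 C/5% CO2 → 23 nL compound in DMSO pinned → 40 h at 37 C → luminescence read at 0, 8, 16, 24, 32, 40 h.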

A short description of experiment [14]: qHTS assay to identify small molecule HDAC inhibitors (AID 1259364).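 Note: wild-type HCT-116 cells with endogenous class I/II HDAC activity; top concentration of the series differs between compounds; nearly all actives have a fitted effect of over 45% in size.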 In outline: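 Relative class I and II HDAC activity is taken from the luminogenic signal in HCT-116 cells, with compound exposure 2 hr and reagent development 30 min at room temperature.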
For experiment [15], the target named is Estrogen receptor beta (Homo sapiens) (UniProt Q92731). Nature of the experiment: qHTS assay to identify small molecule agonists of the estrogen receptor beta (ER-beta) signaling pathway (AID 1259377; active = well fitted activation curve with a large enough effect in the signal ratio in the repeat runs, not every such curve was filed as active; the % refers to the signal ratio). In outline: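 qHTS in ER-beta-UAS-bla HEK293T cells: 6 hr settling, then 16 hr compound at 37C, then LiveBLAzer substrate 2 h at RT before fluorescence reading.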
Sequence of Estrogen receptor beta (Homo sapiens) (Q92731 whole entry, looked up): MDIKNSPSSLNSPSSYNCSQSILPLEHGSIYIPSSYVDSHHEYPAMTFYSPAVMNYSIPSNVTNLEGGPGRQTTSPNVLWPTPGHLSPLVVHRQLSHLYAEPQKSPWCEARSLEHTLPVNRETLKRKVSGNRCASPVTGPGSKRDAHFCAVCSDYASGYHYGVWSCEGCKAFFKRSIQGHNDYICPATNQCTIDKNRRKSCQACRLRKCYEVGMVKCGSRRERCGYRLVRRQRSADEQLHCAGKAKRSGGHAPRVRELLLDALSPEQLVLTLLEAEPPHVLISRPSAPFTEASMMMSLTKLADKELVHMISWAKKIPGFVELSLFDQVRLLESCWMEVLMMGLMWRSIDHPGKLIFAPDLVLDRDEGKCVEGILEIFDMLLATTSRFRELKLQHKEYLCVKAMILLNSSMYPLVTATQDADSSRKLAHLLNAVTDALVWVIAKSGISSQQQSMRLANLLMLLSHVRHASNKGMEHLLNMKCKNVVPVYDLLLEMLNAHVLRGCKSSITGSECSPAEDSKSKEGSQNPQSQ

Experiment [16] shares this target. Put plainly: qHTS assay to identify small molecule antagonists of the estrogen receptor beta (ER-beta) signaling pathway (AID 1259378; active = well fitted inhibition curve with a large enough effect in the signal ratio in the repeat runs, not every such curve was filed as active; the % refers to the signal ratio). In outline: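 Antagonist mode: compounds added to beta-lactamase reporter HEK293T ER-beta-UAS cells stimulated with E2 (1nM final), 16 hr at 37C. LiveBLAzer B/G FRET substrate, 2 hours room temperature, fluorescence read-out.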

Experiment [17] can be described thus: qHTS assay to identify small molecule agonists of the estrogen receptor beta (ER-beta) signaling pathway - cell viability counter screen (AID 1259380). Note: nearly all actives have a fitted effect of over 30% in size. The procedure, abridged:
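Cells used were ER-beta-UAS-bla HEK293T in medium with 2% charcoal-stripped FBS. They were treated for 16 hr at 37C. Viability came from CellTiter-Glo luminescence.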

Experiment [18] can be described thus: qHTS assay to identify small molecule antagonists of the sonic hedgehog signaling (Shh) pathway - cell viability counter screen (AID 1259367). Note: nearly all actives have a fitted effect of over 55% in size. The procedure, abridged: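 Cells: 3T3 Gli1-Luc, 2,000/well, 4 hr pre-incubation. Compounds in DMSO, then conditioned medium. Incubation 24 hr, 37C, 5% CO2. CellTiter-Fluor at 23 hr, 1 hr, fluorescence.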
For experiment [19], the target named is Androgen receptor (Homo sapiens) (UniProt P10275). Put plainly: qHTS assay to identify small molecule antagonists of the androgen receptor (AR) signaling pathway using the MDA cell line in the presence of 0.5 nM R1881 (AID 1259243). Note: nearly all actives have a fitted effect of over 50% in size. The procedure, abridged: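 We exposed MDA-kb2 cells to compounds under 0.5 nM R1881 stimulation for 16 hr at 37C and quantified MMTV-driven luciferase by luminescence.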
Sequence of Androgen receptor (Homo sapiens) (P10275 whole entry, looked up): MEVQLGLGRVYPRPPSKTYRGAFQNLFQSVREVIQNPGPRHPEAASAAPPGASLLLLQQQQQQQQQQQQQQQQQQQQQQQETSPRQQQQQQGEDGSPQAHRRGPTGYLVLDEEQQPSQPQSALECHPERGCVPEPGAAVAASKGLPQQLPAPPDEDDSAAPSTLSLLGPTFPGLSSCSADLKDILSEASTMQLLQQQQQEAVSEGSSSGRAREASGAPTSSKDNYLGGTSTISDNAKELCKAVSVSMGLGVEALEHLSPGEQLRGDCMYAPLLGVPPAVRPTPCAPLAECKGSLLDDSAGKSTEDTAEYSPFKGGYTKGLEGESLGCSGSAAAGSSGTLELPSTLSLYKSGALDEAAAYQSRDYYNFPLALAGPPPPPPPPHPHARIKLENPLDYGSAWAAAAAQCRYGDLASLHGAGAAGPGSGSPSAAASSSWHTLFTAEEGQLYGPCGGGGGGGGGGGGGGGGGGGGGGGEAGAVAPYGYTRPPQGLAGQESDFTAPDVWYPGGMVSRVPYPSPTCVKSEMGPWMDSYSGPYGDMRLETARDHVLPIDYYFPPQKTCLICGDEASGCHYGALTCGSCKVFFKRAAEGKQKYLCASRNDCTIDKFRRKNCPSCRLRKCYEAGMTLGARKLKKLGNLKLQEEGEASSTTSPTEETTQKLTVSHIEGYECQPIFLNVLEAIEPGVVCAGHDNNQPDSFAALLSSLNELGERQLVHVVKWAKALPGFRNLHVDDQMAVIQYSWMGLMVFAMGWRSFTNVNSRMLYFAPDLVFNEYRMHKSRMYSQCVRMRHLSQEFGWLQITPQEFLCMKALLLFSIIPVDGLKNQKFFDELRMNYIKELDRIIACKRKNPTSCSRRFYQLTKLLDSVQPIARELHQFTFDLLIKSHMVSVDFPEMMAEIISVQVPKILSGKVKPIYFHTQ

Experiment [20] can be described thus: qHTS assay to identify small molecule phospholipidosis (PLD) inducers (AID 1259344; active = well fitted curve in the direction sought with a large enough effect; an effect the other way counts as inactive or inconclusive). The procedure, abridged: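 Phospholipidosis is scored by imaging LipidTOX-stained pits in HepG2 cells exposed to compound for 24 h at 37 C; pit counts and integrated intensities per well and per cell serve as outputs.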

For the molecule `c1ccc(B(c2ccccc2)c2ccccc2)cc1`, the Potency result in experiment [1], in [2], in experiment [3], in [4] and in experiment [11] was “inactive” each time. Moreover, the result in experiment [5], in experiment [6], in [7], in experiment [8], in experiment [9] and in experiment [10] was inactive. Also, the outcome in [12] was inactive.
Turning to `O=[N+]([O-])c1c(Cl)cc(Cl)cc1Cl`, the Potency result in experiment [13], in experiment [1], in experiment [3], in experiment [4], in [14] and in experiment [11] was “inactive” each time. Further, the Potency result in experiment [15] and in [16] was “inactive” each time. The result in experiment [5], in experiment [8], in [9], in experiment [10], in experiment [12] and in experiment [17] was inactive.
`C=CC(=O)CCCCC`: the Potency entry in [13], in experiment [1], in experiment [2], in experiment [3], in experiment [4] and in experiment [14] was “inactive” in each case. The Potency result in experiment [11] is “inactive”. The outcome in experiment [5], in experiment [8], in experiment [9], in experiment [18], in [10] and in [12] was inactive. In addition, the molecule was classed as inactive in experiment [17].
For `CC(C)=CCC/C(C)=C/COC=O`, the Potency result in [13], in experiment [1], in experiment [2], in [3], in [4] and in experiment [14] was “inactive” throughout. For the same molecule, the Potency entry in experiment [11] and in experiment [16] was “inactive” throughout. The result in experiment [5], in experiment [9], in experiment [18], in experiment [10], in [12] and in [17] was inactive.
With `O=C(O)CCCCCC(=O)O`, the Potency result in experiment [13], in experiment [1], in experiment [3], in experiment [4], in experiment [11] and in experiment [15] was “inactive” each time. Further, in experiment [16], the Potency entry is “inactive”. For the same molecule, the result in [5], in experiment [6], in [7], in experiment [8], in [9] and in [18] was inactive. Also, the molecule was classed as inactive in experiment [10], in experiment [12] and in experiment [17].
In the case of `CC(C)C[C@@H]1[C@H](c2ccccc2)OC(=O)N1CCCN1CCCCCC1`, the Potency result in experiment [1], in [2], in experiment [3], in experiment [4], in [19] and in experiment [14] was “inactive” each time. Further, the Potency result in experiment [11] and in [16] was “inactive” throughout. The outcome in [5], in experiment [6], in experiment [7], in experiment [8], in [9] and in experiment [18] was inactive. Also, the call in experiment [10], in [12] and in experiment [17] was inactive.
As for `COc1nc(N)nc2nc[nH]c12`, the Potency result in experiment [2], in experiment [3], in [4], in [14], in experiment [11] and in experiment [15] was “inactive” each time. In addition, the result in experiment [5], in [7], in [8], in experiment [9], in [10] and in experiment [12] was inactive. For the same molecule, the outcome in experiment [17] was inactive.
For `COc1cc2c(cc1OC)C(=O)C(CC1CCN(Cc3ccccc3)CC1)C2` (stereo not drawn), the Potency in experiment [13] was 21.3 µM (active). The Potency entry in [2], in [3], in [4], in experiment [19], in [14] and in experiment [15] was “inactive” throughout. For the same molecule, the outcome in experiment [5], in [6], in experiment [7], in experiment [20], in experiment [8] and in experiment [9] was inactive. The molecule was called inactive in experiment [18], in experiment [10], in [12] and in experiment [17].
Regarding `CCCc1ccc(O)cc1`, the Potency result in [13], in experiment [1], in experiment [2], in experiment [3], in experiment [14] and in experiment [11] was “inactive” throughout. For the same molecule, the Potency result in [15] and in experiment [16] was “inactive” in each case. The result in [5], in experiment [6], in experiment [7], in experiment [8], in [9] and in experiment [18] was inactive. The result in experiment [10] and in [12] was inactive.
